Screening results: PubChem BioAssay, National Center for Advancing Translational Sciences (NCATS)
Shiga toxin inh: A qHTS for Small Molecule Inhibitors of Shiga Toxin | Vero cells, Shiga toxin protein synthesis inhibition reporter | inhibition, % at 38.7 µM | 9.2% of 290,000 active; in the data active = inhibition mostly above about 28%, no sharp cut-off; inactive = mostly below about 43%
Cycloheximide cs: Cycloheximide Counterscreen for Small Molecule Inhibitors of Shiga Toxin; cell reporter, cycloheximide protein synthesis inhibition counterscreen; max response, %; 12% of 300,000 active; AID 2314, 2010; in the data active = max response mostly above about 13%, no sharp cut-off; inactive = mostly below about 14%; note: read at 38.3 µM for the half of the compounds with a filed dose
Pf growth 48h: Primary qHTS for delayed death inhibitors of the malarial parasite plastid, 48 hour incubation | Potency, µM (series often up to 28.7 µM), hits mostly inhibitors | P. falciparum luciferase growth in erythrocytes, 48 h | 5.9% of 310,000 active | AID 504832, 2011
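First compound was added to culture medium, then infected red cells at 0.1% parasitemia and 2% hematocrit (final). After incubation at 37 C under 5% CO2, luciferase detection reagent was dispensed and light output recorded.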
LmPK inhibitor: qHTS Assay for Inhibitors of Leishmania Mexicana Pyruvate Kinase (LmPK). Q27686. purified LmPK, Kinase-Glo ATP luminescence, 1 h. Potency, µM (doses to about 57.5 µM), hits mostly inhibitors. 0.37% of 290,000 active. AID 1721, 2009
Target sequence (Q27686 whole entry, looked up): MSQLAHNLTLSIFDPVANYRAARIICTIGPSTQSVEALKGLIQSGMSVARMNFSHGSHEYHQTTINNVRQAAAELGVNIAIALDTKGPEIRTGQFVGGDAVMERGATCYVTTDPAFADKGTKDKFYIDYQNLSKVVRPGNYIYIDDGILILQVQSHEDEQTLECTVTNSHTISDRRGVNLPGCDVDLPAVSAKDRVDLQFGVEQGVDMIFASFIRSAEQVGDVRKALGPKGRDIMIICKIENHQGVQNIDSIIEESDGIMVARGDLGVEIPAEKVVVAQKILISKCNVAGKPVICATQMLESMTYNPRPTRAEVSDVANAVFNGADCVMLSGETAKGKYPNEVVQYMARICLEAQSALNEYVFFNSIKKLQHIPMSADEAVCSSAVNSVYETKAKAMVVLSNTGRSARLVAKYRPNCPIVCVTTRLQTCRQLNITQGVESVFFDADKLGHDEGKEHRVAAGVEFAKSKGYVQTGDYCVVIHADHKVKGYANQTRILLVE
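Screened at intermediate enzyme activity to detect both inhibitors and activators: LmPK at 0.1 nM, with a 0.5 nM enzyme column as activation reference. PEP 0.5 mM, ADP 0.1 mM; ATP detected by luminescence after 1 h.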
Pf growth 96h: Primary qHTS for delayed death inhibitors of the malarial parasite plastid, 96 hour incubation; P. falciparum luciferase reporter growth, 96 h; 6.9% of 320,000 active; Potency, µM (highest dose often 28.7 µM), most hits filed as inhibitors
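Two-generation exposure (96 h) targets delayed-death phenotype. Reporter parasites carrying integrated firefly luciferase, in red cells at 2% hematocrit and 0.05% parasitemia final, kept at 37 C, 5% CO2; luminescence loss indicates inhibition.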
A number is an active result; [ ] = remark or other dose. In the library only some 22% were active in any assay of this set; here they are far more common. Unless noted, calls come from the whole dose curve; as a rule, active = well fitted inhibition curve with a large enough effect; inconclusive = small, poorly fitted or top-dose-only effect, or another doubt; inactive = no such curve, though single readings can be large or run the other way.

Results for Cc1ccc2c(c1)c(N=O)c(O)n2Cc1ccc(Cl)cc1 ?
Shiga toxin inh: inactive; Cycloheximide cs: inactive; Pf growth 48h: 12µM; LmPK inhibitor: inactive; Pf growth 96h: inactive

How did Cc1ccc(S(=O)(=O)N2CCCC2C(=O)Nc2ccc(O)cc2)cc1 (centres undefined) do in these assays?
Shiga toxin inh: inactive; Cycloheximide cs: inactive; Pf growth 48h: inactive; LmPK inhibitor: inactive; Pf growth 96h: 5.2µM

Results for CCOc1ccc(NC(=O)C2CCCN(S(=O)(=O)c3ccc4c(c3)CCCN4C(C)=O)C2)cc1 (centres undefined) ?
Shiga toxin inh: inactive; Cycloheximide cs: inactive; Pf growth 48h: 12µM; LmPK inhibitor: inactive; Pf growth 96h: inconclusive

Results for Cc1ccc(CNC(=O)CCSCc2ccccc2F)cc1 ?
Shiga toxin inh: inactive; Cycloheximide cs: inactive; LmPK inhibitor: inactive; Pf growth 96h: inactive

What do the screens show for `CN(C(=O)c1cnccn1)c1nnc(-c2cnccn2)s1`?
Shiga toxin inh: inactive; Cycloheximide cs: inactive; Pf growth 48h: inactive; LmPK inhibitor: inactive; Pf growth 96h: inconclusive

What do the screens show for `Cc1ccccc1OCC(=O)OCC(=O)Nc1cc(S(=O)(=O)N2CCCCC2)ccc1Cl`?
Pf growth 48h: inactive; Pf growth 96h: inactive

Results for O=c1c(O)c(-c2cccs2)oc2ccc(Cl)cc12 ?
Shiga toxin inh: inactive; Cycloheximide cs: inactive; Pf growth 48h: inactive; LmPK inhibitor: inactive

How did O=C(O)c1ccc(NS(=O)(=O)c2ccc(Cl)c(C(=O)Nc3ccccc3)c2)cc1 do in these assays?
Shiga toxin inh: inactive; Cycloheximide cs: inactive; Pf growth 48h: inactive; LmPK inhibitor: inactive; Pf growth 96h: inactive

What do the screens show for `COC(=O)c1[nH]c2cccc(Cl)c2c1NC(=O)CN1CCCCC1C` (centres undefined)?
Shiga toxin inh: inactive; Cycloheximide cs: inactive; Pf growth 48h: inconclusive; LmPK inhibitor: inactive; Pf growth 96h: 4.1µM

What do the screens show for `O=C(NCC1(O)CCCCC1)C1CCC(=O)N(Cc2ccccc2F)C1` (centres undefined)?
Shiga toxin inh: inactive; Cycloheximide cs: inactive; Pf growth 48h: inactive; LmPK inhibitor: inactive; Pf growth 96h: inconclusive

How did Cc1cccc(CN2CCN(C(C)C(=O)NC(C)c3ccccc3)CC2)c1 (centres undefined) do in these assays?
Shiga toxin inh: inactive; Cycloheximide cs: inactive; Pf growth 48h: inactive[0.00184 µM]; LmPK inhibitor: inactive; Pf growth 96h: inactive

What do the screens show for `COc1cc(/C=N/Nc2ccccc2)ccc1OC(=O)c1cccs1`?
Shiga toxin inh: inactive; Cycloheximide cs: 34.7; Pf growth 48h: inactive; LmPK inhibitor: inactive; Pf growth 96h: inconclusive

Results for C(=N\Nc1nc2ccccc2[nH]1)/c1ccc2c(c1)OCO2 ?
Shiga toxin inh: 87.5; Cycloheximide cs: 35.2; Pf growth 48h: 0.465µM; LmPK inhibitor: inactive; Pf growth 96h: inconclusive

Results for c1ccc(Cc2noc(CN3CCN(CCOc4ccccc4)CC3)n2)cc1 ?
Shiga toxin inh: inactive; Cycloheximide cs: inactive; Pf growth 48h: inactive; LmPK inhibitor: inactive; Pf growth 96h: inconclusive

Results for Cc1nc(SCc2cccc(F)c2)c2oc3ccccc3c2n1 ?
Shiga toxin inh: inactive; Cycloheximide cs: inactive; Pf growth 48h: 10µM; LmPK inhibitor: inactive; Pf growth 96h: inconclusive

What do the screens show for `N#Cc1ccccc1OCC(=O)NCC(c1cccs1)N1CCOCC1` (centres undefined)?
Shiga toxin inh: inactive; Cycloheximide cs: inactive; Pf growth 48h: inactive; LmPK inhibitor: inactive; Pf growth 96h: inactive

Results for Cc1nc2ccccc2nc(C)c1=NOCC(=O)N(c1ccccc1)C(C)C ?
Shiga toxin inh: 116; Cycloheximide cs: 61; Pf growth 48h: inactive; LmPK inhibitor: inactive; Pf growth 96h: inconclusive

How did O=C(COC(=O)CNC(=O)c1ccc(Cl)cc1)Nc1cccc(S(=O)(=O)N2CCCC2)c1 do in these assays?
Shiga toxin inh: inactive; Cycloheximide cs: inactive; Pf growth 48h: inactive; LmPK inhibitor: inactive; Pf growth 96h: inactive

Results for CCCCNC(=O)Nc1nnc(-c2ccc(OCC)cc2)o1 ?
Shiga toxin inh: inactive; Cycloheximide cs: inactive; Pf growth 48h: inconclusive; LmPK inhibitor: inactive

Results for CCOc1ccc(C(CC(=O)O)NC(=O)Cc2ccc(Cl)cc2)cc1 (centres undefined) ?
Shiga toxin inh: inactive; Cycloheximide cs: inactive; Pf growth 48h: inactive; LmPK inhibitor: inactive; Pf growth 96h: 3.3µM

Results for O=C(O)c1cncc(C#CCC2CCCCC2)c1 ?
Shiga toxin inh: 89.6; Cycloheximide cs: 77.0; Pf growth 48h: inactive; LmPK inhibitor: inactive; Pf growth 96h: inactive

Results for Cc1cccc(/C(N)=N/OC(=O)C23CC4CC(CC(C4)C2)C3)c1 ?
Shiga toxin inh: 84; Cycloheximide cs: 42; Pf growth 48h: inconclusive; LmPK inhibitor: inactive; Pf growth 96h: inconclusive

How did O=S(=O)(N/N=C\c1ccc(-c2ccccc2Cl)o1)c1ccccc1 do in these assays?
Shiga toxin inh: inactive; Cycloheximide cs: inactive; Pf growth 48h: inactive; LmPK inhibitor: inactive; Pf growth 96h: inactive

How did COc1ccc(N=C2NC(=O)/C(=C/c3ccco3)S2)cc1 do in these assays?
Shiga toxin inh: inactive; Cycloheximide cs: 36; Pf growth 48h: inconclusive; LmPK inhibitor: inactive; Pf growth 96h: 9.3µM

How did CC(C(=O)N1CCN=C1c1ccccc1)N1C(=O)c2ccccc2C1=O (centres undefined) do in these assays?
Shiga toxin inh: inactive; Cycloheximide cs: inactive; Pf growth 48h: inactive; LmPK inhibitor: inactive; Pf growth 96h: inactive

What do the screens show for `COc1cccc(CCNC(=O)c2ccc(C#N)cc2)c1`?
Shiga toxin inh: 38.2; Cycloheximide cs: 20.9; Pf growth 48h: inactive; LmPK inhibitor: inactive; Pf growth 96h: inactive

What do the screens show for `O=c1[nH]c(NCc2ccccc2)nc2c1CCCC2`?
Shiga toxin inh: inactive; Cycloheximide cs: inactive; Pf growth 48h: 13µM; LmPK inhibitor: inactive; Pf growth 96h: 8.3µM

What do the screens show for `O=C(NCCc1csc(-c2cccnc2)n1)c1cccc(Cl)c1`?
Shiga toxin inh: inactive; Cycloheximide cs: inactive; Pf growth 48h: inactive; LmPK inhibitor: inactive; Pf growth 96h: inactive

Results for CCOC(=O)c1c[nH]n(-c2ccc(C)cc2)c1=O ?
Shiga toxin inh: 48; Cycloheximide cs: 21; Pf growth 48h: inactive[5.75 µM]; LmPK inhibitor: inactive; Pf growth 96h: inactive

What do the screens show for `Cc1nc(N2CCCCC2)c(C#N)c(C)c1[N+](=O)[O-]`?
Shiga toxin inh: inactive; Cycloheximide cs: inactive; Pf growth 48h: inactive; LmPK inhibitor: inactive; Pf growth 96h: inactive

Results for COc1ccc(OC)c(C(=O)NC(CC(N)=O)c2ccc(N3CCN(c4ccccn4)CC3)c([N+](=O)[O-])c2)c1 (centres undefined) ?
Shiga toxin inh: inactive; Cycloheximide cs: inactive; Pf growth 48h: inactive; LmPK inhibitor: inactive; Pf growth 96h: inactive
